Test results: PubChem BioAssay
Calls of active or inactive are those of the source. Unless noted, how the calls were made is not given here.

Key:
[1] = system: XIP peptide (Xip251-270) binding; assay: small-molecule binders of XIP peptide, primary screen, biochemical, small-molecule microarray, fluorescence 635/667 nm, 0.1 µg/mL protein (AID 1182); settings: fluorescent protein binding, 635 nm, higher = more signal, called active from +8 up or from −8 down
XIP peptide (Xip251-270) = assay: small-molecule binders of XIP peptide, primary screen, biochemical, small-molecule microarray, fluorescence 635/667 nm, 0.5 µg/mL protein (AID 1183); settings: small-molecule microarray binding, fluorescence 635 nm; higher = more signal
[2] = Plasmodium falciparum growth inhibition, primary screen, strain 3D7, DAPI fluorescence, 100 nL (AID 1184);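 further: parasites grown inside human red blood cells in medium with human serum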; settings: P. falciparum 3D7 growth, 3 d, higher = more signal
[3] = target: Homeobox protein Hox-A13 (Mus musculus) (UniProt Q62424); assay: inhibitors of HoxA13-DNA binding, primary screen, biochemical, fluorescence polarization, labeled oligonucleotide (AID 1185); settings: 15 min, higher = more signal, called active from +8 up or from −8 down
Sequence of Homeobox protein Hox-A13 (Mus musculus) (Q62424 whole entry, looked up): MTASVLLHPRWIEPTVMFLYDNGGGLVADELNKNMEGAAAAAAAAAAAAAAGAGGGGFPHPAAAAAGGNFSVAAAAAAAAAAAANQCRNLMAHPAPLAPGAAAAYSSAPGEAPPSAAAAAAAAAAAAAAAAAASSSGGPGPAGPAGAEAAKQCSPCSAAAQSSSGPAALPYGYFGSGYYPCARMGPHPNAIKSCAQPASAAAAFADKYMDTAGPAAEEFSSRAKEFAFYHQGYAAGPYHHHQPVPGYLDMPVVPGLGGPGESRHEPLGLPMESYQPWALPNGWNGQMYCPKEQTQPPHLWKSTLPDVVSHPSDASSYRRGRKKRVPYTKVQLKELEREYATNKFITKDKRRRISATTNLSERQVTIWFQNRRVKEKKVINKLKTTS

[4] = inhibitors of hydroxyurea-induced Chk1 phosphorylation, primary screen, imaging, HeLa, phospho-Chk1 antibody, percent positive cells (AID 1186); settings: hydroxyurea-induced phospho-Chk1 immunofluorescence imaging, higher = more signal
[5] = inhibitors of hydroxyurea-induced Chk1 phosphorylation, primary screen, imaging, HeLa, phospho-Chk1 nuclear intensity (AID 1187); settings: hydroxyurea-induced phospho-Chk1 immunofluorescence imaging, higher = more signal

Structure (SMILES) | composite z-score [1] | composite z-score (XIP peptide (Xip251-270)) | z-score [2] | z-score [3] | z-score [4] | z-score [5]
CCN1C(=O)[C@H]2[C@H]3[C@H](O)[C@H](O)CC(=NOC(C)CN4CCCCc5nc(C)c(C)cc54)[C@@H]3CC[C@H]2C1=O (stereo partly specified) | 0.746 (inactive) | 0.196 | 0.0706 | -1.48 (inactive) |  | 
Cc1cc2c(nc1C)CCCN2CC(C)ON=C1[C@H]2CCn3c(=O)n(-c4ccccc4)c(=O)n3[C@H]2[C@H](O)[C@@H]2O[C@H]12 (stereo partly specified) | 0.117 (inactive) | 0.32 | 0.0318 | -8.15 (active) |  | 
COCCNC(=O)OCC1CCCC2(CC(OC(=O)NCCc3ccc(F)cc3)CC(CCC(=O)N[C@@H](C)C(=O)OC)O2)O1 (stereo partly specified) | 0.417 (inactive) | 0.579 | -1.82 | -3.44 (inactive) |  | 
CCOC(=O)CCN1C(=O)[C@H]2[C@H]3[C@H](O)C=CC(=O)[C@@H]3CC[C@H]2C1=O | 0.58 (inactive) | 0.0156 | -0.0439 | -0.525 (inactive) |  | 
COc1ccc(O[C@H]2C=C[C@@H](c3ccccc3)O[C@@H]2COC(=O)CCC(C)=NO[C@@H](C)c2cc(-c3c(C)cc(C)cc3C)no2)cc1 | -0.491 (inactive) | -0.782 | -0.739 | -0.508 (inactive) |  | 
CO[C@H]1COC(=O)[C@@H]2CCCN2C(=O)[C@@H](C)COC(=O)CC=C[C@@H]1C | -0.0014 (inactive) | 0.371 | 1.2 | -0.54 (inactive) |  | 
CC(CCN1CCc2nc(-c3ccccc3)c(-c3ccccc3)cc2C1)=NO[C@H](C)c1cn([C@@H]2COC[C@H]2O)nn1 | -0.378 (inactive) | 0.175 | 0.429 | -5.45 (inactive) |  | 
CCc1cc2c(nc1CC)CCN(CCC(C)=NOC[C@@H](O)[C@H]1O[C@@H]3OC(C)(C)O[C@@H]3[C@H]1O)C2 | 0.221 (inactive) | 0.267 | 0.204 | -5.4 (inactive) |  | 
Cn1c(=O)n2n(c1=O)[C@H]1[C@H](O)[C@@H]3O[C@@H]3C(=NOC[C@@H](O)COCc3ccco3)[C@H]1CC2 | 3.04 (inactive) | 0.265 | 0.192 | 0.445 (inactive) |  | 
CO[C@@H]1COC(=O)[C@@H]2CCCN2C(=O)[C@@H](C)COC(=O)[C@H](COCc2ccccc2)NC(=O)CC=C[C@H]1C | -0.33 (inactive) | 0.0728 | -0.67 | -0.767 (inactive) |  | 
CCOC(=O)CCN1C(=O)[C@H]2[C@H]3[C@H](O)[C@H](O)CC(=NOC[C@@H](O)COCc4ccco4)[C@@H]3CC[C@H]2C1=O | -0.159 (inactive) | 0.807 | 1.93 | -0.692 (inactive) |  | 
COc1ccc(-c2nc3c(c4c2C[C@H](C)OC4)CN(CCC(C)C)CC3)cc1 | 0.731 (inactive) | 0.653 | 0.888 | -5.51 (inactive) |  | 
Cc1cc2c(c(=O)o1)[C@H](O)[C@H]1O[C@H]1C2=O | 0.326 (inactive) | -0.311 | -0.811 | -4.87 (inactive) |  | 
O=C1C[C@@H](O)[C@@H](O)[C@@H]2[C@@H]3C(=O)N(c4cccc(Oc5ccccc5)c4)C(=O)[C@@H]3CC[C@@H]12 | -0.0811 (inactive) | 0.726 | -0.61 | -4.11 (inactive) |  | 
CC(=O)OC[C@H]1O[C@H](CC=NOC[C@@H](C)[C@H](OCc2ccccc2)C(C)C)C=C[C@@H]1OC(C)=O | -0.655 (inactive) | -0.303 | -0.46 | -5.81 (inactive) |  | 
O=C1[C@H]2[C@H]3[C@H](O)[C@H](O)CC(=NOC[C@@H](O)COCc4ccco4)[C@H]3CC[C@H]2C(=O)N1Cc1ccc2c(c1)OCO2 | 0.525 (inactive) | 0.127 | 0.436 | -0.743 (inactive) |  | 
CC(C)[C@@H](OCc1ccccc1)[C@H](C)C=NOC[C@@H](C)[C@H](OCc1ccccc1)C(C)C | 0.468 (inactive) | -0.185 | 0.128 | 0.24 (inactive) |  | 
CO[C@H]([C@@H](C)[C@H](OC)c1ccccc1)[C@H](C)[C@@H](OC)[C@H](C)C(C)=O | 0.111 (inactive) | -0.694 | 0.117 | -1.36 (inactive) |  | 
CC(C)CN1CCc2nc(-c3ccccc3)c3c(c2CC1)CO[C@@H](C)C3 | 0.277 (inactive) | -0.399 | -0.235 | -0.219 (inactive) |  | 
COc1ccc(O[C@H]2C=C[C@@H](c3ccccc3)O[C@@H]2CON=C[C@@H](C)[C@H](OCc2ccccc2)C(C)C)cc1 | 0.0702 (inactive) | -0.126 | -0.118 | -0.538 (inactive) |  | 
CCCCc1nc2c(c3c1C[C@H](C)OC3)CN(CCC(C)C)CC2 | 0.172 (inactive) | 0.715 | -0.522 | -5.63 (inactive) |  | 
COc1ccc(O[C@H]2C=C[C@@H](c3ccccc3)O[C@@H]2COC(=O)CCC(C)=NOC(C)CN2CCCCc3nc(C)c(C)cc32)cc1 (stereo partly specified) | 0.422 (inactive) | -0.674 | -1.34 | -2.19 (inactive) |  | 

Structure (SMILES) | composite z-score [1] | composite z-score (XIP peptide (Xip251-270)) | z-score [2] | z-score [3] | z-score [4] | z-score [5]
O=C1C[C@@H](O)[C@@H](O)[C@@H]2[C@@H]3C(=O)N(c4ccc(F)cc4F)C(=O)[C@@H]3CC[C@@H]12 | 0.0164 (inactive) | -0.0741 | 0.452 | -0.595 (inactive) |  | 
CCOC(=O)NN=C1C[C@@H](O)[C@@H](O)[C@@H]2[C@@H]3C(=O)N(CC)C(=O)[C@@H]3CC[C@@H]12 | -0.359 (inactive) | 0.482 | 0.518 | 0.443 (inactive) |  | 
COC(=O)[C@H](C)NC(=O)CCC1CC(OC(=O)NCc2ccc3c(c2)OCO3)CC2(CCCC(COC(=O)NCCOc3ccccc3)O2)O1 (stereo partly specified) | -0.045 (inactive) | 0.588 | -1.79 | -2.45 (inactive) |  | 
COc1ccc(COC(=O)NN=C2C[C@@H](O)[C@@H](O)[C@@H]3[C@@H]4C(=O)N(c5ccc(F)cc5F)C(=O)[C@@H]4CC[C@@H]23)cc1 | -0.413 (inactive) | -0.0386 | -0.351 | -3.33 (inactive) |  | 
CO[C@@H]1COC(=O)CC=C[C@@H](C)[C@H](OC)COC(=O)[C@H](COCc2ccccc2)NC(=O)CC=C[C@H]1C | 0.025 (inactive) | -0.988 | -0.17 | -1.64 (inactive) |  | 
CC(CCN1CCCCc2nc(C)c(C)cc21)=NOC(C)CN1CCCc2nc(C)c(C)cc21 (stereo unspecified) | 0.829 (inactive) | 0.731 | 0.507 | -10.5 (active) |  | 
C[C@@H](c1ccccc1)N1C(=O)[C@H]2[C@H]3[C@H](O)[C@H](O)CC(=NNC(=O)OCc4ccccc4)[C@H]3CC[C@H]2C1=O | -0.724 (inactive) | -0.131 | -0.547 | -5.68 (inactive) |  | 
CC=CC1=C(CO)[C@H](O)[C@H]2O[C@H]2[C@H]1O | -0.461 (inactive) | -0.229 | 0.337 | -0.532 (inactive) |  | 
C[C@@H]1CCC2C(=O)N(Cc3ccccc3)C[C@@H](O)CN2[C@H]1c1ccc(Br)cc1 (stereo partly specified) | 1 (inactive) | 0.689 | 0.787 | -3.92 (inactive) |  | 
CC(C)=CCCC(C)=CCON=C1C[C@@H](O)[C@@H](O)[C@@H]2[C@@H]3C(=O)N(C[C@@H]4CCCO4)C(=O)[C@@H]3CC[C@@H]12 | 0.0561 (inactive) | 0.539 | 1.55 | 0.264 (inactive) |  | 
COc1cccc([C@H]2Oc3ccc(OC)cc3C(=NO[C@H](C)c3cn([C@@H]4COC[C@H]4O)nn3)[C@@H]2O)c1 | 0.0524 (inactive) | -0.561 | -0.866 | -2.61 (inactive) |  | 
C[C@@H]1C=CCC(=O)OC[C@H](C)C(=O)N[C@@H](C)C(=O)OC1 | 0.0195 (inactive) | -0.059 | -0.207 | 0.442 (inactive) |  | 
CC1(C)OCC(C(O)C2=CCCCC2=O)CO1 (stereo unspecified) | 0.563 (inactive) | 0.446 | -0.831 | -2.61 (inactive) |  | 
CCOC(=O)NN=C1C[C@@H](O)[C@@H](O)[C@@H]2[C@@H]3C(=O)N(C(C)(C)C)C(=O)[C@@H]3CC[C@@H]12 | 0.63 (inactive) | -0.145 | 0.439 | -1.69 (inactive) |  | 
O=C1C[C@]2(c3ccc([N+](=O)[O-])cc3)C(=O)N(CCN3CCOCC3)c3cc(CO)ccc3[C@H]2N1CC12CC3CC(CC(C3)C1)C2 | 0.288 (inactive) | -0.307 | -0.226 | -2.32 (inactive) | 0.416 (inactive) | 0.394 (inactive)
CC(C)(C)OC(=O)CC[C@]1(C(N)=O)COC(c2ccc(OCCCO)cc2)=N1 | 2.48 (inactive) | 0.223 | 0.0099 | -1.89 (inactive) | 0.764 (inactive) | 0.572 (inactive)
COC(=O)[C@@]1(Cc2ccc(F)cc2)[C@H]2c3cc(C(=O)N(C)C)n(Cc4ccc(OC)c(OC)c4)c3C[C@H]2CN1C(=O)c1ccccc1 | 0.316 (inactive) | 0.835 | -1.03 | -3.65 (inactive) | 0.427 (inactive) | 0.753 (inactive)
CCOC(=O)C[C@H]1[C@H](OC(=O)c2cc3ccccc3oc2=O)[C@@H](NC(=O)c2ccc3ccccc3n2)c2cc(OCCCO)ccc2N1C(=O)c1ccccc1 | 0.26 (inactive) | -0.224 | -2.07 | -0.763 (inactive) | 0.22 (inactive) | 0.249 (inactive)
COC(=O)[C@@]1(Cc2ccc(F)cc2)[C@@H]2C(=CC(=O)[C@H]2CC(=O)C(=O)N(C)C)CN1C(=O)c1ccccc1 | 0.0142 (inactive) | 0.472 | -1.35 | -2.5 (inactive) | -0.0509 (inactive) | -0.914 (inactive)
CC(C)c1ccc(NN2C(C(O)c3ccc4c(c3)OCO4)C=CC3C(=O)N(c4ccccc4)C(=O)C32)cc1 (stereo unspecified) | 0.803 (inactive) | 0.665 | -0.121 | -1.45 (inactive) | -0.575 (inactive) | -0.575 (inactive)
COc1ccc([Si](C)(C)[C@H]2[C@H](CCO)O[C@@]3(C(=O)N(Cc4cccc(NC(=O)[C@H](C)O)c4)c4ccccc43)[C@@H]2C)cc1 | -0.201 (inactive) | 0.618 | -2.74 | -6.16 (inactive) | -1.95 (inactive) | -0.667 (inactive)
